Source: PubChem BioAssay
Only some compounds are listed: those with a hit (about 19% of all), similar ones and a draw of the others.
DT40 TDP1 CPT: growth inhibition of DT40 Tdp1-/-;hTDP1 cells with camptothecin (screen for TDP1 inhibitors); chicken DT40 Tdp1-/-;hTDP1 cells + 20 nM CPT, ATP luminescence, 48 h; Potency, µM (highest dose often 46.2 µM), most hits filed as inhibitors; hit rate 12% among 420,000; further: nearly all actives have a fitted effect of over 55% in size
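Chicken DT40 Tdp1-/- cells stably complemented with human TDP1 were seeded at 400 cells/well in medium containing 20 nM camptothecin, exposed to pin-transferred compounds, and grown at 37 °C for at least 48 hr. Viability was read as ATP luminescence.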
TDP1 cell noCPT: qHTS for Inhibitors of human tyrosyl-DNA phosphodiesterase 1 (TDP1): qHTS in cells in absence of CPT; AID 686978, 2013; hit rate 15% among 420,000; DT40 Tdp1-/- hTDP1 cells, no CPT, ATP luminescence, 48 h; Potency, µM (titrated, usually from 46.2 µM), usual class: inhibitors; further: nearly all actives have a fitted effect of over 55% in size
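Cells were dispensed at 400 per well, compounds added by pin tool, plates incubated ≥48 hr at 37 °C, then CellTiter-Glo added for 30 min at room temperature before luminescence reading. Line: DT40 Tdp1-/- complemented with hTDP1; camptothecin omitted.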
ASM inhibitor: inhibitors of human secretory acid sphingomyelinase; P17405; placental ASM, HMU-PC fluorogenic substrate, 60 min; Potency, µM (doses to about 57.5 µM), hits mostly inhibitors; hit rate 0.006% among 340,000; AID 504937
Target sequence (P17405 47-631 limits assumed): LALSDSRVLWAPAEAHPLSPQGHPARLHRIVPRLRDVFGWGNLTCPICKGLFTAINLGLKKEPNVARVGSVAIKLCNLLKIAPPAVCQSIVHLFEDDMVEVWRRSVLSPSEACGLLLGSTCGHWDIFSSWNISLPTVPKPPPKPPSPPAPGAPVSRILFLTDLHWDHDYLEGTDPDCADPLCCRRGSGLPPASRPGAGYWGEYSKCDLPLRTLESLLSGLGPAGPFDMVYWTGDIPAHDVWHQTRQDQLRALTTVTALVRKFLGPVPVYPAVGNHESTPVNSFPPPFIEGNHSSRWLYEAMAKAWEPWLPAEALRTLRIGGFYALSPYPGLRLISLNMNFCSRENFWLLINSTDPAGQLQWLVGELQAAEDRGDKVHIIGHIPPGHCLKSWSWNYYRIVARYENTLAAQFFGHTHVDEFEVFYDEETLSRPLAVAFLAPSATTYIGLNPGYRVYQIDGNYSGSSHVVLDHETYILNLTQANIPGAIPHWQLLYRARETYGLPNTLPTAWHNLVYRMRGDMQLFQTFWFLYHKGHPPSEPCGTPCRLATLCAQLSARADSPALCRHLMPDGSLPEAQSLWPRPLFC
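Human placenta-derived ASM preincubated with compound 10 min at room temperature, then reacted with 9 uM (final) fluorogenic HMU-PC substrate for 60 min at 37 C. Stop solution raises pH to 10; fluorescence read at Ex 386/Em 447 nm.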
TGFb inhibitor: inhibitors of TGF-b signaling; HepG2 CAGA-GFP TGF-b/SMAD3 reporter, GFP fluorescence, 18 h; TGF-beta stimulated, 500 pg/mL final; Potency, µM (series often up to 46.1 µM), usual class: inhibitors; hit rate 1.2% among 410,000; AID 588855; further: nearly all actives have a fitted effect of over 65% in size
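Per well, imaged GFP fluorescence of HEPG2 CAGA-GFP cells gives the signal; cells get compound, then TGF-beta (500 pg/mL final), 18 h at 37 degrees C; %Activity versus -TGF-beta and +DMSO controls.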
HepG2 tox: counter-screen for TGF-b inhibitors: cytotoxicity in HepG2 cells; hit rate 0.76% among 410,000; AID 588856; Potency, µM (top dose mostly 46.1 µM), hits mostly cytotoxic; HepG2 CAGA-GFP viability, ATP luminescence, 18 h
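CellTiter-Glo luminescence gave cytotoxicity after 18 hours at 37 degrees C. The cells were HepG2 CAGA-GFP in 1% FBS DMEM, stimulated with 500 pg/mL TGF-beta after compound addition. %Activity was normalised to no-cell wells (complete cell-killing) and DMSO (no toxicity), and curves were fitted and classified.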
IL-1B inflam inh: blocks inflammasome-driven IL-1 beta release | THP-1 LPS/ATP IL-1B secretion, AlphaLISA, 16 h; hits give low values | activity change, % at 57.5 µM | hit rate 4.7% among 360,000; in the data active means activity change below about -50%; inconclusive means mostly about -30% to -49%
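THP-1 cells pretreated 1 hr with compounds (up to 57.5 uM final), then stimulated with LPS (250 ng/mL final) plus ATP (1.25 mM final); secreted IL-1B measured by AlphaLISA after 16 hr, decreased signal indicating inhibition.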
Each line names hits and unclear results; the compound was inactive in the other large screens. Unless noted, the call rests on the fitted dose curve; in most records, active means well fitted curve in the direction sought with a large enough effect; inconclusive means small, poorly fitted or top-dose-only effect, or another doubt; inactive means no such curve, though single readings can be large; an effect the other way counts as inactive or inconclusive.

NC(=O)CC(NC(=O)Cc1ccc(Br)cc1)c1ccc(NC2CCCCCC2)c([N+](=O)[O-])c1 (stereo unspecified)	DT40 TDP1 CPT 18µM, TDP1 cell noCPT inconclusive, IL-1B inflam inh inconclusive
CS(=O)(=O)c1ccc(-c2cccc(NC(=O)c3ccco3)c2)nn1	DT40 TDP1 CPT inconclusive, TDP1 cell noCPT 18µM
O=C1CCCc2ccccc2N1Cc1cccc(F)c1	DT40 TDP1 CPT 15µM, TDP1 cell noCPT 12µM
Cc1nc2ccc(C(=O)N(C)Cc3ccccc3)cn2c1N(C)C(=O)CCc1ccccc1	DT40 TDP1 CPT inconclusive (no result: ASM inhibitor)
Nc1c(Cl)cc(-c2cn(CCC(=O)O)c(-c3ccc(Cl)nc3)n2)cc1Cl	none
CC(C)CNC(=O)C1(C)CCCN1Cc1ccc(S(C)(=O)=O)cc1 (stereo unspecified)	none (no result: ASM inhibitor)
COc1cccc(NC(=S)NN=C2CCCCCC2)c1	DT40 TDP1 CPT 3.66µM, TDP1 cell noCPT 5.17µM
O=C(N/N=C\c1c(O)ccc2ccccc12)c1cncc(Br)c1	DT40 TDP1 CPT 1.6µM, TDP1 cell noCPT 0.82µM, ASM inhibitor inconclusive
C(=C\c1ccccc1)/CN1CCN(C(CCc2ccccc2)c2nnnn2-c2ccc3c(c2)OCCO3)CC1 (stereo unspecified)	DT40 TDP1 CPT 10.3µM, TDP1 cell noCPT 20.6µM, TGFb inhibitor inconclusive (no result: ASM inhibitor)
COc1ccc(-n2c(-c3ccco3)nc3c(cnn3-c3ccccc3Cl)c2=O)cc1	DT40 TDP1 CPT inconclusive, TDP1 cell noCPT inconclusive, TGFb inhibitor inconclusive (no result: ASM inhibitor, IL-1B inflam inh)
O=C(Nc1ccccn1)c1ccc2c(c1)OCCO2	DT40 TDP1 CPT inconclusive, TDP1 cell noCPT inconclusive
COc1ccc(NC(=O)c2ccc(COc3ccccc3OC)o2)cc1OC	DT40 TDP1 CPT 15µM, TDP1 cell noCPT 23µM
Cc1cc(=O)oc2cc(OCC(=O)N3c4ccccc4CC3C)ccc12 (stereo unspecified)	DT40 TDP1 CPT 4.11µM, TDP1 cell noCPT 2.31µM
Cc1ccc(N=C2NC(=O)/C(=C\c3ccco3)S2)cc1	TDP1 cell noCPT inconclusive
Cc1ccc(CNS(=O)(=O)c2ccc3c(c2)CCN3C(=O)C2CCC2)cc1	DT40 TDP1 CPT inconclusive, TDP1 cell noCPT inconclusive
CC1Cc2cc(S(=O)(=O)NCc3ccc(F)cc3)ccc2N1C(=O)C1CCC1 (stereo unspecified)	DT40 TDP1 CPT inconclusive, TDP1 cell noCPT 2.9µM, TGFb inhibitor inconclusive (no result: ASM inhibitor, IL-1B inflam inh)
O=C(CNC1C(=O)Nc2ccccc21)Sc1ccccc1 (stereo unspecified)	none
O=C(NCc1ccccc1)C(c1ccc(F)cc1)N1CCN(c2ccccc2F)CC1 (stereo unspecified)	DT40 TDP1 CPT 9.2µM, TDP1 cell noCPT 12µM (no result: ASM inhibitor, TGFb inhibitor, HepG2 tox)
O=C(Cc1ccccc1Cl)Nc1cccnc1	none
CCC1CCCCN1CCCNC(=O)Cn1ncc2c(C)n(Cc3ccccc3Cl)c(C)c2c1=O (stereo unspecified)	DT40 TDP1 CPT 18µM, TDP1 cell noCPT 18µM
CC(C)c1ccc(NC(=O)CSc2nc(=O)n(Cc3ccccn3)c3c2CCC3)cc1	DT40 TDP1 CPT 23.1µM, TDP1 cell noCPT 18.4µM, TGFb inhibitor inconclusive (no result: ASM inhibitor, IL-1B inflam inh)
Cc1cccc(OCc2nc(CC(=O)Nc3ccc(C)c(C)c3)cs2)c1	DT40 TDP1 CPT inconclusive, TDP1 cell noCPT 18µM (no result: ASM inhibitor, IL-1B inflam inh)
NC(=O)CC(NC(=O)c1cccc(Br)c1)c1ccc(NC2CCCCCCCCCCC2)c([N+](=O)[O-])c1 (stereo unspecified)	none
Cc1ccc(C2CC2c2n[nH]c(=S)n2-c2ccc(Cl)cc2)cc1 (stereo unspecified)	DT40 TDP1 CPT inconclusive, TDP1 cell noCPT inconclusive, TGFb inhibitor inconclusive
CCOC(=O)c1c(C)oc2c1c(C=NCCC(=O)O)c(O)c1ccccc12	none
Cc1ccc(S(=O)(=O)NC(=O)COc2cc(C)ccc2C(C)C)cc1	DT40 TDP1 CPT inconclusive
O=C(NCc1ccccc1)C1C(c2ccc3c(c2)OCO3)=Nc2ccccc2N1C(=O)c1cccc2ccccc12 (stereo unspecified)	TDP1 cell noCPT inconclusive (no result: ASM inhibitor, TGFb inhibitor, HepG2 tox)
Cc1cccc(C)c1OCC(=O)OCC(=O)Nc1ccc(Cl)cn1	none
CCOC(OCC)c1nc(N)[nH]c(=O)c1CCCCc1ccccc1	DT40 TDP1 CPT 23µM, TDP1 cell noCPT 16µM
Cc1ccccc1NC(C)C(=O)N/N=C/c1ccccc1OCc1cccc(Br)c1 (stereo unspecified)	DT40 TDP1 CPT inconclusive, TDP1 cell noCPT inconclusive, IL-1B inflam inh inconclusive
CC(C)c1ccc(NC(=O)C2(C)Cc3c(-c4ccc(C(N)=O)cc4)ccnc3O2)cc1 (stereo unspecified)	DT40 TDP1 CPT 16µM, TDP1 cell noCPT 16µM (no result: ASM inhibitor)
Nc1c(C(=O)NCCN2CCOCC2)c2nc3ccccc3nc2n1-c1cccc(F)c1	DT40 TDP1 CPT inconclusive, TDP1 cell noCPT inconclusive, TGFb inhibitor inconclusive, IL-1B inflam inh -63
O=[N+]([O-])c1ccc(-c2cn3nc(-c4ccccc4)c(-c4ccccc4)nc3n2)cc1	TDP1 cell noCPT inconclusive (no result: IL-1B inflam inh)
Cc1ccc(OCc2cc(C(=O)N(CCO)Cc3cccs3)no2)cc1C	DT40 TDP1 CPT inconclusive, TDP1 cell noCPT inconclusive, IL-1B inflam inh -62
O=C1CCCN1C(=O)CSc1nnnn1-c1ccccc1	none
O=C(Nc1ccc(F)c(Cl)c1)C1CCN(C(=O)c2ccc(F)cc2)CC1	DT40 TDP1 CPT inconclusive, TDP1 cell noCPT inconclusive, TGFb inhibitor inconclusive (no result: ASM inhibitor, IL-1B inflam inh)
COc1cccc(C(C(=O)NCc2ccccc2)N2CCN(c3ccccc3F)CC2)c1OC (stereo unspecified)	DT40 TDP1 CPT 21µM, TDP1 cell noCPT 16µM (no result: ASM inhibitor, TGFb inhibitor, HepG2 tox)
COc1cc(COc2ccc3c(C)c(Cc4ccccc4)c(=O)oc3c2C)cc(OC)c1OC	DT40 TDP1 CPT 21µM, TDP1 cell noCPT 18µM
Cc1ccc(C(=O)N2CCCC(C(F)(F)F)C2)cc1S(=O)(=O)N1CCOCC1 (stereo unspecified)	none
C=C(C1=CCN(S(=O)C(C)(C)C)[C@H]1CCO)c1ccccc1 (stereo partly specified)	DT40 TDP1 CPT 13µM, TDP1 cell noCPT inconclusive
CC[N+]1(C)[C@@H]2CC[C@H]1CC(OC(=O)[C@H]1CCC(C(=O)OC3C[C@H]4CC[C@@H](C3)[N+]4(C)CC)(c3ccccc3)c3ccccc31)C2 (stereo partly specified)	none
